According to PubChem BioAssay AID1159580 (chemical genetic matrix, 2015):
The whole screen tested about 5,500 compounds, of which about 2,000 (36%) were called active. Inconclusive results (about 18%) are left out. No stated cut-off is given here; in the data, active means normalized growth mostly below about 0.91 (no sharp cut-off); inconclusive means no clear call, values can overlap the other calls; inactive means mostly above about 0.92. The list shows a part of the results.

Experiment: chemical genetic growth profiling, strain panel (AID 1159580);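 further: tested at 20 µM; growth read once vehicle control cultures reached saturation at 30 °C; 1 = growth at the plate median or of vehicle wells; lower values mean less growth of the strain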
Settings: growth OD

Measured: normalized growth

Cc1ccc(C(=O)c2ccc(CC(=O)O)n2C)cc1
inactive: S. cerevisiae deletion strains, locus YJR075W, strain HOC1, active compounds read low 1.02 | S. cerevisiae deletion strains, locus YKL009W, strain mrt4, active compounds read low 0.958 | S. cerevisiae deletion strains, locus YKL068W, active compounds read low 0.99 | S. cerevisiae deletion strains, locus YKL085W, strain MDH1 (second series), active compounds read low 0.98 | S. cerevisiae deletion strains, locus YKL085W, strain MDH1, active compounds read low 0.98 | S. cerevisiae deletion strains, locus YKL160W, strain elf1, active compounds read low 1.01 | S. cerevisiae deletion strains, locus YKL190W, strain CNB1, active compounds read low 0.996 | S. cerevisiae deletion strains, locus YKR001C, strain vps1, active compounds read low 0.946 | S. cerevisiae deletion strains, locus YKR026C, strain gcn3, active compounds read low 1.01 | S. cerevisiae deletion strains, locus YKR091W, strain srl3, active compounds read low 1 | S. cerevisiae deletion strains, locus YLL001W, strain dnm1, active compounds read low 0.981 | S. cerevisiae deletion strains, locus YLL026W, active compounds read low 1.01 | S. cerevisiae deletion strains, locus YLL041C, strain sdh2, active compounds read low 1 | S. cerevisiae deletion strains, locus YLR027C, strain aat2, active compounds read low 1.02 | S. cerevisiae deletion strains, locus YLR039C, strain RIC1, active compounds read low 0.996 | S. cerevisiae deletion strains, locus YLR058C, strain SHM2, active compounds read low 1 | S. cerevisiae deletion strains, locus YLR102C, strain apc9, active compounds read low 0.973 | S. cerevisiae deletion strains, locus YLR113W, strain HOG1, active compounds read low 0.991 | S. cerevisiae deletion strains, locus YLR221C, strain rsa3, active compounds read low 0.971 | S. cerevisiae deletion strains, locus YLR258W, strain gsy2, active compounds read low 1.01 | S. cerevisiae deletion strains, locus YLR262C, strain YPT6 (second series), active compounds read low 0.994 | S. cerevisiae deletion strains, locus YLR262C, strain YPT6, active compounds read low 1 | S. cerevisiae deletion strains, locus YLR268W, strain sec22, active compounds read low 0.918 | S. cerevisiae deletion strains, locus YLR320W, strain mms22, active compounds read low 0.958 | S. cerevisiae deletion strains, locus YLR330W, strain CHS5, active compounds read low 1 | S. cerevisiae deletion strains, locus YLR342W, strain FKS1 (second series), active compounds read low 0.997 | S. cerevisiae deletion strains, locus YLR342W, strain FKS1, active compounds read low 1.02 | S. cerevisiae deletion strains, locus YLR357W, strain rsc2, active compounds read low 1.02 | S. cerevisiae deletion strains, locus YLR370C, strain arc18, active compounds read low 1 | S. cerevisiae deletion strains, locus YLR371W, strain rom2, active compounds read low 0.978 | S. cerevisiae deletion strains, locus YLR384C, strain iki3, active compounds read low 1.01 | S. cerevisiae deletion strains, locus YLR418C, strain cdc73, active compounds read low 0.968 | S. cerevisiae deletion strains, locus YML016C, strain PPZ1, active compounds read low 1.01 | S. cerevisiae deletion strains, locus YML032C, strain rad52, active compounds read low 0.969 | S. cerevisiae deletion strains, locus YML120C, strain ndi1, active compounds read low 0.982 | S. cerevisiae deletion strains, locus YML124C, strain tub3, active compounds read low 0.981 | S. cerevisiae deletion strains, locus YMR058W, strain fet3, active compounds read low 1.02 | S. cerevisiae deletion strains, locus YMR078C, strain ctf18, active compounds read low 0.97 | S. cerevisiae deletion strains, locus YMR125W, strain sto1, active compounds read low 1.01 | S. cerevisiae deletion strains, locus YMR129W, active compounds read low 1.02 | S. cerevisiae deletion strains, locus YMR205C, strain PFK2, active compounds read low 1.01 | S. cerevisiae deletion strains, locus YMR223W, strain ubp8, active compounds read low 0.979 | S. cerevisiae deletion strains, locus YMR231W, strain pep5, active compounds read low 1.01 | S. cerevisiae deletion strains, locus YMR307W, strain GAS1, active compounds read low 0.991 | S. cerevisiae deletion strains, locus YNL067W, strain RPL9B, active compounds read low 1 | S. cerevisiae deletion strains, locus YNL071W, strain lat1, active compounds read low 1.02 | S. cerevisiae deletion strains, locus YNL153C, strain GIM3, active compounds read low 1 | S. cerevisiae deletion strains, locus YNL183C, strain NPR1, active compounds read low 0.928 | S. cerevisiae deletion strains, locus YNL209W, strain ssb2, active compounds read low 1.02 | S. cerevisiae deletion strains, locus YNL233W, strain BNI4, active compounds read low 1 | S. cerevisiae deletion strains, locus YNL248C, strain rpa49, active compounds read low 1.02 | S. cerevisiae deletion strains, locus YNL250W, strain rad50, active compounds read low 0.987 | S. cerevisiae deletion strains, locus YNL271C, strain bni1, active compounds read low 0.968 | S. cerevisiae deletion strains, locus YNL298W, strain CLA4, active compounds read low 0.95 | S. cerevisiae deletion strains, locus YNL307C, strain MCK1, active compounds read low 0.956 | S. cerevisiae deletion strains, locus YNL322C, strain KRE1 (second series), active compounds read low 1.03 | S. cerevisiae deletion strains, locus YNL322C, strain KRE1, active compounds read low 1 | S. cerevisiae deletion strains, locus YNR049C, strain mso1, active compounds read low 1 | S. cerevisiae deletion strains, locus YNR052C, strain pop2, active compounds read low 0.978 | S. cerevisiae deletion strains, locus YOL006C, strain TOP1, active compounds read low 0.969 | S. cerevisiae deletion strains, locus YOL012C, strain htz1 0.918 | S. cerevisiae deletion strains, locus YOL147C, strain pex11, active compounds read low 0.974 | S. cerevisiae deletion strains, locus YOR001W, strain rrp6, active compounds read low 0.975 | S. cerevisiae deletion strains, locus YOR061W, strain CKA2, active compounds read low 1 | S. cerevisiae deletion strains, locus YOR069W, strain VPS5, active compounds read low 0.997 | S. cerevisiae deletion strains, locus YOR070C, strain gyp1, active compounds read low 1.02 | S. cerevisiae deletion strains, locus YOR080W, strain dia2, active compounds read low 1.02 | S. cerevisiae deletion strains, locus YOR083W, strain WHI5, active compounds read low 0.974 | S. cerevisiae deletion strains, locus YOR106W, strain vam3, active compounds read low 1.04 | S. cerevisiae deletion strains, locus YOR136W, strain idh2, active compounds read low 0.989 | S. cerevisiae deletion strains, locus YOR144C, strain elg1, active compounds read low 0.979 | S. cerevisiae deletion strains, locus YOR184W, strain ser1, active compounds read low 0.956 | S. cerevisiae deletion strains, locus YOR231W, strain MKK1, active compounds read low 0.987 | S. cerevisiae deletion strains, locus YOR265W, strain rbl2, active compounds read low 1.01 | S. cerevisiae deletion strains, locus YOR270C, strain vph1, active compounds read low 0.934 | S. cerevisiae deletion strains, locus YOR290C, strain snf2, active compounds read low 1.01 | S. cerevisiae deletion strains, locus YOR316C, strain cot1, active compounds read low 0.974 | S. cerevisiae deletion strains, locus YPL051W, strain arl3, active compounds read low 1.01 | S. cerevisiae deletion strains, locus YPL055C, strain LGE1, active compounds read low 1.02 | S. cerevisiae deletion strains, locus YPL078C, strain atp4, active compounds read low 0.995 | S. cerevisiae deletion strains, locus YPL106C, strain sse1, active compounds read low 1.03 | S. cerevisiae deletion strains, locus YPL240C, strain hsp82, active compounds read low 1.03 | S. cerevisiae deletion strains, locus YPL241C, strain CIN2, active compounds read low 1 | S. cerevisiae deletion strains, locus YPL256C, strain CLN2, active compounds read low 0.969 | S. cerevisiae deletion strains, locus YPR119W, strain clb2, active compounds read low 0.975 | S. cerevisiae deletion strains, locus YPR141C, strain kar3, active compounds read low 0.985 | S. cerevisiae deletion strains, locus YPR163C, strain tif3, active compounds read low 0.984 | S. cerevisiae deletion strains, locus YPR167C, strain met16, active compounds read low 0.973 | S. cerevisiae deletion strains, strain wtn01, active compounds read low 0.973 | S. cerevisiae strains, strain wild type, active compounds read low 1
